This is a sample that favours compounds with a hit; in the whole collection about 3.7% have one here.
GLP1R inv ag: GLP-1 receptor (human) inverse agonism; P43220; HEK293 GLP-1R CRE-luciferase, luminescence, 24 h; GLP-1R form is constitutively active; Potency, µM (titrated, usually from 38.3 µM), for the others: at the top dose activity change, negative = inhibition, usual class: inhibitors; 410,000 tested, 1.6% active; AID 624417; further: on the % scale 0 is the no-effect control and ±100 the full control effect; nearly all actives have a fitted effect of over 55% in size
Target sequence (P43220 whole entry, looked up): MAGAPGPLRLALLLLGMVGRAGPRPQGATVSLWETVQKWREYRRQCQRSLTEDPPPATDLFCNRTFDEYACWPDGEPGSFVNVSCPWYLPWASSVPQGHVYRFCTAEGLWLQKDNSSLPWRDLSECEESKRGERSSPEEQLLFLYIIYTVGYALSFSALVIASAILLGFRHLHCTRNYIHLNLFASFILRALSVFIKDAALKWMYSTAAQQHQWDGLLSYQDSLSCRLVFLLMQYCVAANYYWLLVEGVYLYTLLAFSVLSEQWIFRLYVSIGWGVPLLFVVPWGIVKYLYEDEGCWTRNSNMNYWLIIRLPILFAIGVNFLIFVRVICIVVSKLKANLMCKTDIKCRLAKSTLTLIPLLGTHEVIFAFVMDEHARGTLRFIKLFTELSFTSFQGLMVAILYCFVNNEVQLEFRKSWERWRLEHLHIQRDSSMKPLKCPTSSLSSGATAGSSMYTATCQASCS
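Inverse agonism was detected as reduced cAMP-driven luciferase luminescence after 24 h compound treatment. The cells were HEK293 clones expressing constitutively active human GLP-1R with the reporter. Reporter-only and GPR119 cell lines served as counterscreen controls.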
TGFb SMAD3 inh: blocks TGF-b signaling; HepG2 CAGA-GFP TGF-b/SMAD3 reporter, GFP fluorescence, 18 h; TGF-beta stimulated, 500 pg/mL final; Potency, µM (series often up to 46.1 µM), without a hit: top-dose activity, negative = inhibition, actives largely listed as inhibitors; 410,000 tested, 1.2% active; AID 588855; further: on the % scale 0 is the no-effect control and ±100 the full control effect; nearly all actives have a fitted effect of over 65% in size
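Using HEPG2 CAGA-GFP reporter cells at 1000 cells/well, we pinned test compounds, stimulated with recombinant TGF-beta (500 pg/mL final) and measured total well GFP after 18 h.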
HepG2 tox: HepG2 cytotoxicity, counter-screen for TGF-b inhibitors | HepG2 CAGA-GFP viability, ATP luminescence, 18 h | Potency, µM (doses to about 46.1 µM), for the others: at the top dose activity change, negative = cytotoxicity, hits mostly cytotoxic | 410,000 tested, 0.76% active
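HepG2 CAGA-GFP cells (1000/well, DMEM with 1% FBS) received compound, then TGF-beta at 500 pg/mL final, and were incubated 18 hours at 37 degrees C. Viability was read by CellTiter-Glo luminescence. Media-only wells were set as complete cell-killing and DMSO as no toxicity.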
ATXN2 expr inh: reduces ATXN2 reporter expression in HEK-293 cells | Potency, µM (titrated, usually from 57 µM), inactives show at the top dose activity change, negative = inhibition, actives largely listed as inhibitors | 360,000 tested, 0.72% active | HEK-293 ATXN2-luciferase reporter, luminescence, 24 h; further: on the % scale 0 is the no-effect control and ±100 the full control effect; nearly all actives have a fitted effect of over 55% in size
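qHTS (up to 57 uM final) was run with 24 h compound exposure of reporter cells at 37 °C. Each well was multiplexed: SteadyGlo luminescence measured ATXN2-luciferase expression after a fluorogenic Gly-Phe-AFC viability readout (25 uM final).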
ATXN viability: reduces viability in counter-screen for ATXN expression inhibitors; AID 651635; Potency, µM (doses to about 56.7 µM), hits mostly cytotoxic; 400,000 tested, 0.49% active; S2 cells (HEK-293 line with an ATXN2-luciferase reporter) viability, CellTiter-Fluor protease fluorescence, 24 h; further: nearly all actives have a fitted effect of over 40% in size
GLP-1R agonist: agonists of human GLP-1 receptor; Potency, µM (doses to about 45.6 µM), for inactives: at the top dose activation, usual class: activators; 380,000 tested, 0.007% active; HEK293 GLP-1R CRE-luciferase, luminescence, 4-6 h; cells express a hypersensitive GLP-1R form; P43220; further: % of control where 0% means no effect
Numbers without * were called inactive; i = inactive; ? = inconclusive; nt = not tested or not shown; ! = not active in a repeat; [ ] = another dose, or the depositor's remark. The call rests on the fitted dose curve; in most records, active means well fitted curve in the direction sought with a large enough effect; inconclusive means small, poorly fitted or top-dose-only effect, or another doubt; inactive means no such curve, though single readings can be large; an effect the other way counts as inactive or inconclusive. Potency means the concentration at half of the fitted maximal effect.

SMILES	GLP1R inv ag	TGFb SMAD3 inh	HepG2 tox	ATXN2 expr inh	ATXN viability	GLP-1R agonist
Cc1ccc(-c2nnc(Nc3cccc(O)c3)c3ccccc23)cc1S(=O)(=O)N1CCN(C)CC1	8.8%	-21.9%	0.0%	-9.9%	?	nt
O=C(CN1C(=O)NC2(CCc3ccccc32)C1=O)c1ccc(Cl)cc1 (stereo not drawn)	?	-2.5%	-18.0%	6.5%	i	16.3%
Cc1c(C(=O)OC(C)C)sc(NC(=O)C2c3ccccc3Oc3ccccc32)c1C(=O)OC(C)C	8.91µM*	-12.5%	-15.0%	21.2%	i	nt
C[C@@H](CCc1ccc(O)cc1)NCCc1ccc(O)c(O)c1	nt	nt	nt	nt	i	nt
CCN(Cc1ccccc1)S(=O)(=O)c1ccc(C(=O)N(CCCN(C)C)c2nc3cc(OC)ccc3s2)cc1	?	?	22.4µM*	?	?	7.5%
Cc1ccc(Cl)cc1NC(=O)Nc1cn(CC(C)C)c(=O)c2ccccc12	9.0%	153.4%	9.1%	13.8%	i	nt
O=C(O)c1ccc(N/N=C/c2cn(Cc3ccc(F)cc3)c3ccccc23)cc1	?	?	-74.3%	65.7%	i	-2.6%
CCCCC(O)(c1ccccc1)C(CN1CCOCC1)c1ccccc1 (stereo not drawn)	10µM*	-19.0%	-26.5%	-18.5%	i	2.3%
CCN1CCN(c2ccc(Cl)cc2NC(=O)c2ccc(-n3nc(C)cc3C)cc2)CC1	?	-6.4%	22.4µM*	?	i	6.3%
O=C(Nc1cccc(C(=O)OCc2cc(=O)n3c4c(sc3n2)CCCC4)c1)c1ccc(Cl)cc1	?	10µM*	-31.4%	nt	nt	nt
COc1ccc2c(c1)c(CC(=O)OC/C=C(\C)CC/C=C(\C)CCC=C(C)C)c(C)n2C(=O)c1ccc(Cl)cc1	nt	nt	nt	?	i	nt
COC(=O)c1ccc(NC(=O)CN2CCN(S(=O)(=O)c3ccc(Br)cc3)CC2)cc1	3.55µM*!	?	-0.7%	-3.4%	i	-1.0%
CC(=O)N1CCC[C@H]1C(=O)NCC1Cc2cc(-c3cccc(OC(F)(F)F)c3)ccc2O1 (stereo partly drawn)	nt	nt	nt	nt	i	nt
CC(C)(c1ccccc1)c1ccc(OCC(O)CNC2CCN(Cc3ccccc3)CC2)cc1 (stereo not drawn)	1.78µM*	?	-105.4%	?	?	0.3%
CCn1nc(NC(=O)C(C)(C)C)c2cc3cccc(C)c3nc21	10µM*	-9.1%	-9.4%	-14.9%	nt	6.4%
CCOc1ccccc1N1CCN(C2=C(NS(=O)(=O)c3cccs3)C(=O)c3ccccc3C2=O)CC1	?	17.8µM*	-31.9%	-20.4%	i	-6.7%
CCOC(=O)c1cc2c(ccn2C)n1CC(=O)N1CCC(Cc2ccccc2)CC1	19.3%	11.2µM*	-33.5%	0.0%	?	3.4%
COc1ccc(/C=N/Nc2snc(SC)c2C#N)cc1OC	-6.6%	27.1%	1.9%	41.6%	i	?
COc1ccc2sc(N(CCCN(C)C)C(=O)c3ccc(C(=O)c4ccccc4)cc3)nc2c1	7.08µM*	?	-46.5%	-28.5%	i	-2.4%
COc1cc(OC)c2c(c1C(CCN1CCCC1)c1ccc(N(C)C)cc1)OC(=O)CC2c1ccc(N(C)C)cc1 (stereo not drawn)	nt	0.1%	-26.1%	nt	nt	nt
O=C1c2ccccc2C(=O)c2cc(N3CCCCC3)ccc21	-44.2%	10.8%	-2.0%	-64.4%	i	-0.1%
CCOC(=O)c1nn(-c2ccccc2)c(=O)c2c(NC(C)=O)scc12	-3.0%	2.3%	3.16µM*	-24.0%	i	7.2%
COc1ccc(NC(=O)c2cc(S(=O)(=O)NCC3COc4ccccc4O3)ccc2F)cc1 (stereo not drawn)	?	?	-12.0%	-8.8%	i	2.3%
COC(=O)C1C(=O)C2=C(CC1C)NC(C)=C(C(=O)OCCOc1ccccc1)C2c1ccc(C)o1 (stereo not drawn)	11.2µM*	20.5%	-15.3%	-3.0%	i	10.0%
CC1=C(C(=O)Nc2ccccc2)C(c2ccccn2)n2nc(SCc3ccccc3)nc2N1 (stereo not drawn)	19.3%	0.0%	3.0%	1.9%	i	-0.3%
SMILES	GLP1R inv ag	TGFb SMAD3 inh	HepG2 tox	ATXN2 expr inh	ATXN viability	GLP-1R agonist
COc1ccc(C(=O)/C=C/c2ccc(OC(=O)c3cc(OC)c(OC)c(OC)c3)cc2)cc1	49.8%	-28.5%	-29.6%	-20.6%	?	2.5%
CC(C)(C)c1ccc(S(=O)(=O)N2CCN(Cc3noc(CCC(=O)N4CCCCC4)n3)CC2)cc1	-27.0%	?	-23.7%	nt	nt	nt
COc1ccc(N2CCN(S(=O)(=O)CCNC(=O)c3c(F)cccc3Cl)CC2)cc1	8.8%	-2.2%	2.0%	nt	nt	nt
C=CCC[C@@H](Cc1ccc(F)cc1)C(=O)OC[C@@H](Cc1c[nH]c2ccccc12)NC(=O)[C@@H](CC=C)CC(=O)N(CCO)Cc1ccccc1	?	12.6µM*	-69.4%	?	?	-1.4%
Nc1nc(N)c2c(ccc3nccc32)[nH]1	-21.8%	?	1.26µM*	nt	?	-2.0%
O=C1C=C(c2ccc(Cl)c(C(F)(F)F)c2)C[C@@H](c2ccc(F)cc2)C1	12.4%	?	-31.5%	-22.3%	?	17.1%
COc1cccc(-c2cc(C(F)(F)F)nc(NCCc3ccccc3)n2)c1	?	-24.7%	-23.1%	9.3%	i	1.0%
O=C1C=CC(=O)N1CCCCCCN1C(=O)C=CC1=O	?	4.47µM*	-109.6%	?	nt	-22.3%
CCCCC(O)(c1ccc(OC)cc1)C(CN1CCOCC1)c1ccccc1 (stereo not drawn)	?	0.0%	-2.4%	?	i	9.1%
O=c1c(-c2ccc(O)cc2)coc2cc(O)cc(O)c12	31.6%	27.6%	-6.3%	93.4%	i	?
Cc1cncc(C(=O)O)[n+]1[O-]	nt	nt	nt	nt	nt	-6.5%
CNS(=O)(=O)c1cc(-c2nnc(Nc3ccc(NC(C)=O)cc3)c3ccccc23)ccc1C	20.9%	?	12.9%	12.5%	i	18.3%
O=C(NCc1nnc2n1CCN(Cc1ccc(C(F)(F)F)cc1)CC2)c1cccc(F)c1	nt	nt	nt	nt	i	nt
CC(C)(C)n1ncc2c(=O)n(Cc3cccc(OC(F)(F)F)c3)cnc21	nt	?	-35.7%	nt	nt	nt
NC(=O)C1CCCc2c1[nH]c1ccc(Cl)cc21 (stereo not drawn)	nt	nt	nt	-18.0%	nt	nt
COc1cc2c(Nc3ccc(Cl)c(Cl)c3F)ncnc2cc1OCC1C[C@@H]2CN(C)C[C@H]2C1	nt	nt	nt	30.6µM*	nt	nt
NC(Cc1ccc(C(F)(F)F)cc1)c1csc(Nc2ncccn2)n1 (stereo not drawn)	-19.8%	20.7%	-30.5%	-28.3%	?	-7.1%
CCOC(=O)c1c(C)[nH]c(C(=O)OCC(=O)Nc2sccc2C(N)=O)c1C	11.2µM*	-12.9%	-38.8%	?	12.6µM*	-22.6%
CCCCN(CC)CCCNC(=O)Nc1sc2nc3n(c(=O)c2c1C)CCC(C)CC3 (stereo not drawn)	10µM*	?	-44.0%	-14.9%	i	nt
C=CCNc1nc(NCC=C)nc(N2CCN(C(c3ccc(F)cc3)c3ccc(F)cc3)CC2)n1	nt	nt	nt	-26.6%	i	nt
Cc1cccc(C2=NN(c3ccccc3)[C@H](CO)[C@H]2c2ccc(F)cc2)c1	?	20µM*	-93.3%	0.0%	nt	6.6%
